Data taken from PubChem BioAssay.
Inconclusive results are not listed. The source made the active and inactive calls.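 The calls were made as follows, unless noted: active = viability at or under a set limit in both replicates, limit being median viability minus 3 SD (cut at about 48% in these data, passing the limit was not always enough); inconclusive = at or under the limit in just one replicate; inactive = at or above the limit in both replicates.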

Assays:
[1] = reducers of endogenous Her2 protein level, primary screen, SKBR3 breast tumor cells, AlphaScreen, ATP viability (AID 461;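 active = Her2 level under about 52% in both replicate screens, with viability over 70% of control, limit read from the data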;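 as to Her2 level: lower value means less Her2 protein in the cells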;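 as to viability: percent of carrier control wells set as 100% viability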); conditions: 18-24 h, measured here: SKBR3 viability, ATP luminescence, at 10 µM
[2] = target: Receptor tyrosine-protein kinase erbB-2 (Homo sapiens) (UniProt P04626); experiment: as above; conditions: 18-24 h, at 10 µM, stronger effect = lower value
Chain of Receptor tyrosine-protein kinase erbB-2 (Homo sapiens) (P04626 whole entry, looked up): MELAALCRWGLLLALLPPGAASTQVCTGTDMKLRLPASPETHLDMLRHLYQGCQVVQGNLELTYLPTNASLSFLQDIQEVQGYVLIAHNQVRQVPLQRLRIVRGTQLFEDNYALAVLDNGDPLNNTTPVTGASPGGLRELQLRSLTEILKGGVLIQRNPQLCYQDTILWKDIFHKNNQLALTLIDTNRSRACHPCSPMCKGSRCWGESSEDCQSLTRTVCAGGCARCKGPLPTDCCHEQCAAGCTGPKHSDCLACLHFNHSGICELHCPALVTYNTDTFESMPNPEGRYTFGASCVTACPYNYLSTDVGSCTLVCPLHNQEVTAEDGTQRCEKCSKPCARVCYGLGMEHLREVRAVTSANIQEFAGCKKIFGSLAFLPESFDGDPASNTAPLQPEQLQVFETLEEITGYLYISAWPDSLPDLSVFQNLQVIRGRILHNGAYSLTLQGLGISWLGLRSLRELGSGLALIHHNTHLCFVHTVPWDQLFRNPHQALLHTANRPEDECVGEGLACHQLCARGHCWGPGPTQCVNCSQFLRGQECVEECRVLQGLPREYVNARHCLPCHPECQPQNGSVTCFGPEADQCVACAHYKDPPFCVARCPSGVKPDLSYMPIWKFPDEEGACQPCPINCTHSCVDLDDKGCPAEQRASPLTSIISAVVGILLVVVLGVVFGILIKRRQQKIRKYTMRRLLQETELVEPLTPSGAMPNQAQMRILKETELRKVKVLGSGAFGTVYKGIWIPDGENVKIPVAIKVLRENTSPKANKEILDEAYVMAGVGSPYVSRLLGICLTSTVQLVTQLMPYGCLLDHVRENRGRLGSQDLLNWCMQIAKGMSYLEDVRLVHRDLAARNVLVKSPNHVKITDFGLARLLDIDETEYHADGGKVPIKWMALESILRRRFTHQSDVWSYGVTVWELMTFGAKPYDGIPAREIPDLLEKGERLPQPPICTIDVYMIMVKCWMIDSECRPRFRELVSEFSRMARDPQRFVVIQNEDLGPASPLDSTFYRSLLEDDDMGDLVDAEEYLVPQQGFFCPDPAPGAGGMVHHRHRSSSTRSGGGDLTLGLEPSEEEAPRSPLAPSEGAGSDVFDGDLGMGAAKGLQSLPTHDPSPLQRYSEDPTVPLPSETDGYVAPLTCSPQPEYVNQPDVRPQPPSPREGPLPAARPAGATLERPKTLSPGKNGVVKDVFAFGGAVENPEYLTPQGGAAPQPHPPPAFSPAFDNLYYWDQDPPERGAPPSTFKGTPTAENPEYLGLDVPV

[3] = SK-BR-3 cell growth inhibitors, pilot screen, 24 h, human (AID 572;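 active = viability at or below 10% of carrier control in both of two separate runs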;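 also: compound exposure lasted between 18 and 24 h rather than exactly 24 h; 100% = carrier-treated control wells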); conditions: SK-BR-3 viability, CellTiter-Glo luminescence, at 10 µM, stronger effect = lower value
[4] = HUVEC growth inhibition – cell-based, human, primary screen (AID 575;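 active = viability at or below 30% in both replicate assays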;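 also: 100% = median of untreated cell wells with 0.1% DMSO on each plate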); conditions: HUVEC proliferation, CellTiter-Glo luminescence, 72 h; at 10 µM; stronger effect = lower value
[5] = growth inhibitors of H69AR lung tumor, primary screen, human, duplicate replicates (AID 580); conditions: H69AR lung tumor cells viability, ATP luminescence, 72 h; at 10 µM; stronger effect = lower value;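 also: 100% = mean luminescence of untreated wells and 0% = no signal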
[6] = reversal of MRP1-mediated doxorubicin resistance, pilot screen, H69AR cells, doxorubicin co-treatment (AID 601;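 active = viability loss from added drug above about 55%, and viability with drug at most 40%, in both replicates, limit read from the data, passing the limit was not always enough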); conditions: CellTiter-Glo, 72 h, at 10 µM; for differential viability (reversal): stronger effect = higher value
[7] = 384-well plate pilot, post-Golgi transport modulator project, inhibition of yeast transport mutant growth (AID 636; in the data active = inhibition above about 31%); conditions: absorbance 615 nm, about 18 h, stronger effect = higher value
[8] = growth suppression of yeast trafficking mutant, preliminary HTS, modulators of trafficking downstream of Golgi apparatus project, 1536-format plate, OD 615 nm (AID 637; in the data active = inhibition above about 30%); conditions: yeast transport mutant growth, absorbance 615 nm, 18 h; stronger effect = higher value
[9] = OD615 S. cerevisiae growth inhibition, permissive medium, pilot counter-assay, permissive growth control for S. cerevisiae lifespan shortening project (AID 705;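 active = growth inhibition above 25% in both replicates, a cutoff set 3 SD above the mean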); conditions: OD615, 24 h, at 10 µM, stronger effect = higher value
[10] = Restrictive medium S. cerevisiae growth inhibition, OD615, pilot screen of yeast lifespan reduction project, restrictive growth control (AID 706;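 active = growth inhibition above a set limit, 3 SD over mean compound inhibition, in both replicates, cut at about 43% in these data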;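 also: modified DeaD lifespan yeast strain shifted to restrictive glucose medium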); conditions: OD615, 48 h, at 10 µM, stronger effect = higher value
[11] = viability gain of MRP-1-high H69AR cells under doxorubicin, pilot screen, MRP-1 activator project, CellTiter-Glo, duplicate (AID 807;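 active = viability increase at or above a cutoff of the median across tested compounds plus 3 SD, cut at about 8.5% in these data, passing the limit was not always enough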;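 also: compound pretreatment 18-22 h then 72 h combined with doxorubicin; 0% = doxorubicin alone and 100% = vehicle without doxorubicin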); conditions: H69AR viability with doxorubicin, CellTiter-Glo luminescence; at 10 µM; stronger effect = higher value
[12] = growth suppression of beta-catenin knockout HCT116, pilot screen, human colon tumor cells (AID 823;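 active = cell viability at or below a set limit in both duplicate runs, the limit being the all-compound median minus 4 SD, cut at about 23% in these data, passing the limit was not always enough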;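 also: 0% = wells killed by 20 µM Hyamine and 100% = untreated DMSO cell wells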); conditions: CellTiter-Glo, 60 h, at 10 µM, stronger effect = lower value
[13] = growth suppression of PTEN-deleted HCT116, pilot screen, cell-based, HCT116 clonal line, CellTiter-Glo (AID 824;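 active = viability at or below 27.92% in each of two runs, the all-compound median minus 4 SD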;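 also: 0% = 20 µM Hyamine control and 100% = vehicle cell control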); conditions: 60 h, at 10 µM, stronger effect = lower value
[14] = inhibitors of the yeast RAM network, pilot screen, dse1pr::URA3 reporter, 5-FOA selection (AID 869;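 active = inhibition over a set limit, the all-compound mean plus 3 SD, in both replicate runs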;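 also: 0% = DMSO wells with no growth and 100% = 10 µM 1-NA-PP1 with full growth; RAM network block rescues cells from 5-FOA so hits raise OD615 growth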); conditions: S. cerevisiae dse1pr::URA3 5-FOA growth, OD615, 2 d; at 10 µM; stronger effect = higher value; strain carries analog-sensitive mutant Cbk1 kinase
[15] = RAM signaling pathway blockade in yeast – S. cerevisiae, Pdr1DBD-CYC8 efflux-inhibited sensitized strain, primary screen (AID 1298;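 active = RAM network inhibition above 8.4% in each of two replicates, 3 SD over the compound average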;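 also: 0% = DMSO untreated cells without growth and 100% = 10 µM 1-NA-PP1 full growth; higher means more yeast growth rescued from 5-FOA killing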); conditions: S. cerevisiae cbk1-as DSE1-URA3 strain, 5-FOA growth OD615, 2 d; at 50 µM; stronger effect = higher value
[16] = H69AR cells + 2 uM doxorubicin, measured here: viability with 2 uM doxorubicin, stronger effect = lower value
[17] = H69AR cells, compound alone cytotoxicity

Row | Structure (SMILES) | viability [1] [%] | Her2 level [2] | viability [3] | viability [4] | viability [5] | differential viability (reversal) ([6]; H69AR cells + 2 uM doxorubicin) | viability [6, 16] [%] | viability [6, 17] [%] | inhibition [7] | inhibition [8] | growth inhibition [9] | growth inhibition [10] | viability increase [11] | viability [12] | viability [13] | inhibition [14] | RAM network inhibition [15]
1 | COc1cccc(-c2nc3n(n2)C(c2cccs2)C(C(=O)Nc2cccnc2)=C(C)N3)c1 (stereo not given) | 78 | 79% (inactive) | 78% (inactive) | 83.2% (inactive) | 101% (inactive) | -5.46% (inactive) | 107 | 101 | -2.93% (inactive) | -0.67% (inactive) | -13.1% (inactive) | -6.04% (inactive) | -2.26% (inactive) | 87.2% (inactive) | 93% (inactive) | -0.145% (inactive) | 5.84% (inactive)
2 | COc1ccc(OC)c(C2=NOC(C(=O)Nc3cc(C)nn3-c3ccccc3)C2)c1 (stereo not given) | 86.5 | 106% (inactive) | 86.5% (inactive) | 114% (inactive) | 95.2% (inactive) | 9.74% (inactive) | 85.5 | 95.2 | -2.56% (inactive) | -0.33% (inactive) | -7.35% (inactive) | -4.62% (inactive) | 0.16% (inactive) | 94.2% (inactive) | 94.9% (inactive) | 1.83% (inactive) | 7.22% (inactive)
3 | O=C(C1CCC(CNc2c(N3CCCCC3)c(=O)c2=O)CC1)N1CCc2ccccc2C1 (stereo not given) | 95 | 93.5% (inactive) | 95% (inactive) | 107% (inactive) | 91.8% (inactive) | 9.49% (inactive) | 82.3 | 91.8 | -0.53% (inactive) | 0% (inactive) | -4.97% (inactive) | -4.18% (inactive) | -3.33% (inactive) | 87.5% (inactive) | 83.2% (inactive) | -0.07% (inactive) | 2.9% (inactive)
4 | Cc1ccccc1Cn1ccc(NC(=O)c2onc(C)c2Cl)n1 | 107 | 106% (inactive) | 107% (inactive) | 93.6% (inactive) | 100% (inactive) | 16.8% (inactive) | 83.6 | 100 | -4% (inactive) | -4.17% (inactive) | -7.95% (inactive) | 2.75% (inactive) | 4.68% (inactive) | 103% (inactive) | 91.2% (inactive) | 1.72% (inactive) | 4.82% (inactive)
5 | CC(=O)Nc1cc(N2C(=O)CCC2=O)ccc1Cl | 93 | 97% (inactive) | 93% (inactive) | 110% (inactive) | 103% (inactive) | 12.4% (inactive) | 90.5 | 103 | 0.4% (inactive) | 6.45% (inactive) | -10.2% (inactive) | -12.5% (inactive) | -1.29% (inactive) | 102% (inactive) | 103% (inactive) | 1.19% (inactive) | 1.88% (inactive)
6 | O=C(O)C1CC(=O)N(CCOc2ccccc2)C1 (stereo not given) | 105 | 126% (inactive) | 105% (inactive) | 111% (inactive) | 93.9% (inactive) | -3.07% (inactive) | 97 | 93.9 | -3.51% (inactive) | -2.62% (inactive) | 2.4% (inactive) | 3.82% (inactive) | 0.57% (inactive) | 102% (inactive) | 100% (inactive) | 0.69% (inactive) | 1.17% (inactive)
7 | COc1cccc(-c2nc(CS(=O)(=O)CC(=O)NCc3ccc(Cl)cc3)c(C)o2)c1 | 72.5 | 71% (inactive) | 72.5% (inactive) | 42.8% (inactive) | 87.9% (inactive) | 10.1% (inactive) | 77.8 | 87.9 | 0.4% (inactive) | -2.3% (inactive) | -8.85% (inactive) | -2.68% (inactive) | -3.55% (inactive) | 87.1% (inactive) | 89.3% (inactive) | 2.36% (inactive) | 5.41% (inactive)
8 | CC1(C(=O)NC2CCCCC2)CCC(=O)N1Cc1cccs1 (stereo not given) | 83 | 114% (inactive) | 83% (inactive) | 102% (inactive) | 85.3% (inactive) | -5.18% (inactive) | 90.5 | 85.3 | 2.31% (inactive) | 8.83% (inactive) | -4.46% (inactive) | -15.9% (inactive) | -0.4% (inactive) | 102% (inactive) | 93.7% (inactive) | 3.65% (inactive) | 1.09% (inactive)
9 | Cc1cn2c(-c3ccc(Cl)cc3)nnc2s1 | 96 | 92.5% (inactive) | 96% (inactive) | 74.7% (inactive) | 95.2% (inactive) | -3.87% (inactive) | 99.1 | 95.2 | -3.87% (inactive) | 4.67% (inactive) | -8.55% (inactive) | 16.2% (inactive) | -0.6% (inactive) | 97.6% (inactive) | 90.3% (inactive) | 2.66% (inactive) | 4.88% (inactive)
10 | CCOC(=O)N1CCN(c2cc(=O)n(-c3cccc(Br)c3)c(=O)[nH]2)CC1 | 99.5 | 108% (inactive) | 99.5% (inactive) | 94.4% (inactive) | 103% (inactive) | 17.2% (inactive) | 85.5 | 103 | -3.2% (inactive) | -1.8% (inactive) | -9.72% (inactive) | -24.3% (inactive) | -2.79% (inactive) | 108% (inactive) | 93.5% (inactive) | 3.14% (inactive) | 3.07% (inactive)
11 | CCCC(=O)NCCc1cc2c(C)ccc(C)c2[nH]c1=O | 106 | 93% (inactive) | 106% (inactive) | 110% (inactive) | 98.8% (inactive) | 12.1% (inactive) | 86.7 | 98.8 | -5.6% (inactive) | 9.33% (inactive) | -4.56% (inactive) | -10.1% (inactive) | -0.5% (inactive) | 111% (inactive) | 103% (inactive) | 0.625% (inactive) | 0.95% (inactive)
12 | Cc1cccc(N2CCN(C(=O)c3cc4ccccc4oc3=O)CC2)c1C | 90.5 | 116% (inactive) | 90.5% (inactive) | 98.6% (inactive) | 100% (inactive) | 8.08% (inactive) | 92 | 100 | -6.53% (inactive) | -7.67% (inactive) | -4.18% (inactive) | -0.595% (inactive) | 1.65% (inactive) | 88.5% (inactive) | 94.3% (inactive) | 0.78% (inactive) | -1.13% (inactive)
13 | Clc1cccc(N2CCN(Cc3nc(-c4ccccc4)no3)CC2)c1 | 90.5 | 96% (inactive) | 90.5% (inactive) | 109% (inactive) | 91.3% (inactive) | -4.04% (inactive) | 95.4 | 91.3 | 0.53% (inactive) | -6.5% (inactive) | 3.02% (inactive) | 0.865% (inactive) | -2.61% (inactive) | 91.5% (inactive) | 90% (inactive) | -1.2% (inactive) | 4.99% (inactive)
14 | CCCn1cc(SCC(N)=O)c2ccccc21 | 86.5 | 102% (inactive) | 86.5% (inactive) | 90.6% (inactive) | 91.2% (inactive) | -13.4% (inactive) | 105 | 91.2 | -4.93% (inactive) | 4.83% (inactive) | -9.29% (inactive) | -15.9% (inactive) | -1.96% (inactive) | 100% (inactive) | 95.6% (inactive) | 0.545% (inactive) | 0.42% (inactive)
15 | N#CC(C(=O)Nc1ccccc1)=C1CCCCC1 | 99 | 89.5% (inactive) | 99% (inactive) | 85.5% (inactive) | 109% (inactive) | 14.8% (inactive) | 94.2 | 109 | -4.67% (inactive) | -3.55% (inactive) | -25.1% (inactive) | -18.8% (inactive) | 1.71% (inactive) | 91.2% (inactive) | 102% (inactive) | 1.52% (inactive) | 4.92% (inactive)
16 | COc1ccc(-c2nnc(SCC(=O)NC(C)c3ccccc3)o2)cc1 (stereo not given) | 94 | 102% (inactive) | 94% (inactive) | 82% (inactive) | 100% (inactive) | 5.95% (inactive) | 94.4 | 100 | 1.87% (inactive) | 2.33% (inactive) | -4.83% (inactive) | -1.46% (inactive) | -3.41% (inactive) | 90.8% (inactive) | 89.8% (inactive) | 1.37% (inactive) | 6.94% (inactive)
17 | N#Cc1cnc2sc3ccccc3n2c1=N | 99 | 114% (inactive) | 99% (inactive) | 69% (inactive) | 87.7% (inactive) | -2.73% (inactive) | 90.5 | 87.7 | -3.07% (inactive) | 3.06% (inactive) | 0.55% (inactive) | 12.3% (inactive) | -1.27% (inactive) | 94.4% (inactive) | 95.9% (inactive) | -0.405% (inactive) | 5.97% (inactive)
18 | COc1cc(C2c3c(oc4ccccc4c3=O)C(=O)N2c2ccc(C)cn2)ccc1O (stereo not given) | 66 | 114% (inactive) | 66% (inactive) | 94.6% (inactive) | 101% (inactive) | 1.23% (inactive) | 100 | 101 | -0.9% (inactive) | -4% (inactive) | -6.67% (inactive) | -1.33% (inactive) | -2.69% (inactive) | 91.9% (inactive) | 88.4% (inactive) | 0.865% (inactive) | 4.26% (inactive)
19 | COc1ccc(NC(=O)CSc2nc3c(c(=O)n2-c2ccccc2OC)SCC3)cc1 | 102 | 110% (inactive) | 102% (inactive) | 87.4% (inactive) | 89.7% (inactive) | -5.71% (inactive) | 95.4 | 89.7 | -1.6% (inactive) | -5.5% (inactive) | 1.7% (inactive) | -1.84% (inactive) | -0.32% (inactive) | 99% (inactive) | 98.9% (inactive) | 2.67% (inactive) | 3.97% (inactive)
20 | COc1ccccc1N1CCN(C(=O)c2cc(C3CC3)on2)CC1 | 84 | 110% (inactive) | 84% (inactive) | 80.8% (inactive) | 86.5% (inactive) | -6.73% (inactive) | 93.2 | 86.5 | -0.64% (inactive) | -3.5% (inactive) | -9.72% (inactive) | 0.825% (inactive) | 0.32% (inactive) | 98.5% (inactive) | 103% (inactive) | 0.905% (inactive) | 2.48% (inactive)
